Screening data from PubChem BioAssay.
CtBP-E1A blk – CtBP/E1A binding inhibition; AlphaScreen GST-E1A/His-CtBP binding, 1536-well; active compounds read low; activity change, % (test concentration not listed); 340,000 tested, 0.49% active; in the data active = activity change below about -65%; inconclusive = mostly about -30% to -63%; note: % is set by controls: 0 for no effect and ±100 for the full control effect
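Steps: dispense buffer (Tris pH 8.0, NaCl 300 mM, TCEP 1 mM, BSA, Tween 20); add 5X protein mix (GST-E1A, His-CtBP, 125 nM each); pin 23 nL compound; 2 h at 37 °C, dark; add 5X beads (50 ug/mL); 1 h; read.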
JMJD2A Tudor inh – inhibitors of human JMJD2A Tudor domain. AlphaScreen JMJD2A-Tudor / H3K4me3 peptide binding. Potency, µM (titrated, usually from 114 µM), inactives show top-dose activity change, negative = inhibition, hits mostly inhibitors. 390,000 tested, 4.4% active. AID 504339; note: potency is the fitted concentration of half-maximal effect; % is set by controls: 0 for no effect and ±100 for the full control effect; nearly all actives have a fitted effect of over 50% in size
HP1b binding inh – HP1-beta chromodomain-methylated histone interaction inhibition | P83916 | AlphaScreen HP1-beta / biotin-H3K9me3 peptide binding | Potency, µM (highest dose often 114 µM), inactives show top-dose activity change, negative = inhibition, actives largely listed as inhibitors | 390,000 tested, 0.56% active; note: potency is the fitted concentration of half-maximal effect; nearly all actives have a fitted effect of over 70% in size
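AlphaScreen: HP1-beta (50 nM) preformed 30 min with biotin-H3(1-18)K9me3 peptide (50 nM) in PBS pH 7.4, 0.01% Tween-20. Compound added for 30 min at RT, then streptavidin donor/nickel chelate acceptor beads (10 ug/mL) for 30 min.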
BAZ2B block – blocks human BAZ2B. Potency, µM (highest dose often 114 µM), for the others: at the highest dose activity change, negative = inhibition, hits mostly inhibitors. Q9UIF8. AID 504333. 360,000 tested, 4.4% active. AlphaScreen BAZ2B-H3K14Ac peptide displacement; note: potency is the fitted concentration of half-maximal effect; % is set by controls: 0 for no effect and ±100 for the full control effect; nearly all actives have a fitted effect of over 60% in size
Target sequence (Q9UIF8 whole entry, looked up): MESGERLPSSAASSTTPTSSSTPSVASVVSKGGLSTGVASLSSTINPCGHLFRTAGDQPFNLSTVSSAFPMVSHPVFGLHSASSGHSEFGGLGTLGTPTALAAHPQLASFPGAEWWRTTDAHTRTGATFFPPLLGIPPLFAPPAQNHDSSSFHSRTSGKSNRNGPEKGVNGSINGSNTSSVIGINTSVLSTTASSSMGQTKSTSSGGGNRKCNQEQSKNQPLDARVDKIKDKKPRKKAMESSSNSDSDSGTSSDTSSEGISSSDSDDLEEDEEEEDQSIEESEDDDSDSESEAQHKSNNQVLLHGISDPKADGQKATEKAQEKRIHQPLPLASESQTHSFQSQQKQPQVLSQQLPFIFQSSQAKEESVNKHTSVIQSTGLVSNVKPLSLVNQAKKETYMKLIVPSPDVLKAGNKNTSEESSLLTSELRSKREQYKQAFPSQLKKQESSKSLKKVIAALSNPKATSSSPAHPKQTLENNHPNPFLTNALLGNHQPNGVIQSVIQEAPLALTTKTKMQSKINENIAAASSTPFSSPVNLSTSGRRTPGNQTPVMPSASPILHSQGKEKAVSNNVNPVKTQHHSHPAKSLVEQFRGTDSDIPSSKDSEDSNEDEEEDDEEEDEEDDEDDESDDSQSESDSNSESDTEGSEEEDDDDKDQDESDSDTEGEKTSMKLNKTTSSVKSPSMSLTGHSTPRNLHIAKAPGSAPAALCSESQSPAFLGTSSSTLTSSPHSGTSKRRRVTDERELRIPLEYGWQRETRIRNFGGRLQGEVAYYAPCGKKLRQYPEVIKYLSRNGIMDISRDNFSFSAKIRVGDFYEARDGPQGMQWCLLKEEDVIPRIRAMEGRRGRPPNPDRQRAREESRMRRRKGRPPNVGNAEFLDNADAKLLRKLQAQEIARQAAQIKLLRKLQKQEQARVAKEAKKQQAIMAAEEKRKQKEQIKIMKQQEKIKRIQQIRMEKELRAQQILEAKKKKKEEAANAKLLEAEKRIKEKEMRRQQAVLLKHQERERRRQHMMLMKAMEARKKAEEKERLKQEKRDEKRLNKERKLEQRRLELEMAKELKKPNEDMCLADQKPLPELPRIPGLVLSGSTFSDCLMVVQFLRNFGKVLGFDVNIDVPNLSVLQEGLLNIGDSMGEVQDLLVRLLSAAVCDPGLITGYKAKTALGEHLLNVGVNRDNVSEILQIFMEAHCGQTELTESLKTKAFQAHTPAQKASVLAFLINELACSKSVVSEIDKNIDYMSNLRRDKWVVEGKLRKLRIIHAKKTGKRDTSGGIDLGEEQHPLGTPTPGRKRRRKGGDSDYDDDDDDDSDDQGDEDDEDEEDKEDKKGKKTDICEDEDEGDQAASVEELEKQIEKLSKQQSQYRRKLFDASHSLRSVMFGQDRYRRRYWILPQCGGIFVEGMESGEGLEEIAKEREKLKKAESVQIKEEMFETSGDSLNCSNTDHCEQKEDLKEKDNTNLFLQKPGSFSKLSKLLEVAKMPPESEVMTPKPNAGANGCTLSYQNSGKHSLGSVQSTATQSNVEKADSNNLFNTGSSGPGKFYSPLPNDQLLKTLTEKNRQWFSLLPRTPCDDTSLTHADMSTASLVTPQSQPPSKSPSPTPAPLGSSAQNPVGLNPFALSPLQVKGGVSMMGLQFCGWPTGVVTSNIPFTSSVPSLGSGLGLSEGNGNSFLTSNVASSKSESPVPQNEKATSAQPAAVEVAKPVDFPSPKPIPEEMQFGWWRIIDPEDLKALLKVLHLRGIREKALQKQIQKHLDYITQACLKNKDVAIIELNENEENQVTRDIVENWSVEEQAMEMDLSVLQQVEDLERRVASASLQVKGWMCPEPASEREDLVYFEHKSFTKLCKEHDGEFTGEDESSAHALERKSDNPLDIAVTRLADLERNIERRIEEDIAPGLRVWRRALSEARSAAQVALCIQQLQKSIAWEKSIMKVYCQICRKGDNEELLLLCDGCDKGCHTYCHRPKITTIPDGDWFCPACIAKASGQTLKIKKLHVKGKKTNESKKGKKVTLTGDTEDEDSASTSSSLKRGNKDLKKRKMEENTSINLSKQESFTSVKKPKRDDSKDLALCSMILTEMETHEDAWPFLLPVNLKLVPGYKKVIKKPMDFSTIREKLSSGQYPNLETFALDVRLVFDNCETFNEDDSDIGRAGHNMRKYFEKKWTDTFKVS
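In this displacement format the biotinylated H3(5-23) peptide acetylated at Lys14 serves as ligand at 50 nM, with BAZ2B at 50 nM in PBS pH 7.4 containing 0.01% Tween-20. Donor and acceptor beads are 10 ug/mL final.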
Six1-Eya2 inh – inhibitors of human Six1/Eya2 interaction | Q15475+O00167 | AlphaScreen GST-Six1/His-Eya2 binding, biochemical; active compounds read low | activity change, % (no concentration beside the values) | 360,000 tested, 0.56% active | AID 651725; in the data active = activity change below about -65%; inconclusive = mostly about -30% to -63%; note: % is set by controls: 0 for no effect and ±100 for the full control effect
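GST-Six1 + His-Eya2 (5X stock: 250/500 nM); Tris pH 8.0, 300 mM NaCl, 0.05% BSA, 0.02% Tween 20; GSH donor/Ni acceptor beads; 1 h 37 °C dark; AlphaScreen readout.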
TDP1 inh – inhibitors of human tyrosyl-DNA phosphodiesterase TDP1. Q9NUW8. recombinant TDP1, AlphaScreen DNA substrate cleavage. Potency, µM (doses to about 130 µM), for the others: at the top dose activity change, negative = inhibition, most hits filed as inhibitors. 350,000 tested, 0.28% active. AID 485290; note: potency is the fitted concentration of half-maximal effect; % is set by controls: 0 for no effect and ±100 for the full control effect; nearly all actives have a fitted effect of over 40% in size
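Here, a 5' biotin and 3' phosphotyrosine-FITC DNA oligonucleotide reports Tdp1 activity: intact substrate bridges AlphaScreen beads, while cleavage leaves a 3' phosphate and drops signal. All incubations at room temperature.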
* = called active by the depositor; ? = inconclusive; . = no result shown; [ ] = dose if it differs, or a comment. Shown are actives, neighbours in structure and some others; about 5.3% of the full set was active somewhere. Unless noted, calls come from the whole dose curve; as a rule, active = well fitted inhibition curve with a large enough effect; inconclusive = small, poorly fitted or top-dose-only effect; inactive = no such curve, though single readings can be large or run the other way.

SMILES | CtBP-E1A blk | JMJD2A Tudor inh | HP1b binding inh | BAZ2B block | Six1-Eya2 inh | TDP1 inh
CCOc1ccccc1NC(=O)Cn1c(=O)n(CCC(=O)NCc2ccc3c(c2)OCO3)c(=O)c2ccccc21 | . | -18.4% | 75.5% | ? | . | 0.0%
COc1ccc(CC(N)c2csc(Nc3ccc(C(C)=O)cc3)n2)cc1 (stereo unspecified) | -12.1 | . | . | . | -25.1 | .
Cc1cccc(CCNC(=O)c2nc(-c3ccc(Cl)cc3)n3c2CCCCC3)c1 | . | 14.1µM* | -23.1% | 10µM* | . | 11.2%
Cc1cc(C)c(Cn2c3ccccc3c3cnn(CC(=O)N4CCCCCC4)c(=O)c32)c(C)c1 | . | -33.2% | 28.3% | 3.9% | . | -2.5%
O=C(NCCc1c[nH]c2ccccc12)c1ccc2nc[nH]c2c1 | -7.1 | -30.8% | 13.0% | 50.1µM* | -15.4 | .
COc1cc(NCCC(=O)c2cccs2)c(OC)cc1Cl | -1.1 | 39.8µM* | 56.2µM* | 39.8µM* | ? | 11.8%
CN(CCOCCOc1ccc(Cl)cc1Br)Cc1ccccc1 | -0.2 | 1.3% | 34.4% | 1.6% | -6.4 | 2.7%
CCOc1cc(-c2ccc3c(c2)OCO3)cc(=[O+]CC)c2c(C)oc(C)c12 | . | 56.2µM* | ? | . | . | 1.2%
Cc1ccc(-c2[nH]c3cc(C(=O)NCCCn4ccnc4)ccc3c(=O)c2O)cc1 | -6.6 | -35.2% | 37.0% | 56.2µM* | -11.8 | 7.1%
O=C(c1ccco1)N1CCN(Cc2ccccc2Br)CC1 | . | 8.91µM* | ? | 31.6µM* | 16.4 | .
N#C/C(=N\Nc1ccc(Cl)c(Cl)c1)C(=O)C1CC1 | -7.3 | 50.1µM* | ? | 44.7µM* | -9.9 | .
O=C(/C=C/c1ccccc1)CCN1CCOCC1 | 11.1 | 89.1µM* | -23.8% | . | -0.3 | .
C(=N\Nc1nn2cnnc2c2ccccc12)/c1ccco1 | -3.1 | -11.1% | 7.2% | 0.0% | -71.6* | 2.6%
OC(COc1cccc2ccccc12)CN1CCOCC1 (stereo unspecified) | -4.6 | -7.5% | 21.3% | . | 0.6 | .
Cc1ccc(C(C)C)c(OCCn2ccnc2C)c1 | -0.6 | 1.26µM* | ? | 50.1µM* | -16.7 | .
COc1ccc(Cl)cc1Nc1ccc2cc(S(=O)(=O)N3CCCCC3)ccc2n1 | . | 45.8% | 68.4% | 9.4% | . | -2.6%
Brc1cccc(-c2nn(-c3ccccc3)c3c2cnc2cc4c(cc23)OCO4)c1 | . | -9.3% | 62.4% | . | . | 0.0%
S=C(NC1CCCC1)N1CCN(c2ccccn2)CC1 | -1.8 | -20.0% | 10.0% | 4.1% | -0.7 | -0.6%
Cc1ccc(Oc2ccc(NC(=O)CSc3n[nH]c(N)n3)cc2)cc1 | 1.4 | -20.4% | 13.1% | -18.5% | 3.3 | -2.2%
Cc1onc(-c2c(F)cccc2Cl)c1C(=O)ONC(=O)c1ccco1 | . | 39.8µM* | 28.6% | -7.5% | 4.8 | -1.3%
COc1ccc(C2Nc3ccccc3C(=O)N2c2ccccc2)cc1COc1ccc(NC(C)=O)cc1 (stereo unspecified) | . | -14.6%[57.1 µM] | 2.3%[57 µM] | . | . | 3.0%
COc1ccc(CC(=O)n2[nH]c(=O)ccc2=O)cc1OC | 0.0 | 8.91µM* | 8.91µM* | -31.8% | -15.3 | 12.3%
CC(=O)N1CCN(c2nc(-c3ccco3)c3c(c2C#N)CC(C)(C)SC3)CC1 | 3.8 | -15.1%[11.4 µM] | 32.8% | -6.8% | 0.8 | -4.9%
COc1cccc(Cc2nc3ccccc3nc2SCC(=O)NCc2ccc(C)cc2)c1 | . | 3.9% | 29.6%[57 µM] | 4.3% | . | -2.7%
Nc1ccc2nc(N)sc2c1 | 0.3 | -11.0% | 16.1%[57 µM] | . | 4.2 | .
SMILES | CtBP-E1A blk | JMJD2A Tudor inh | HP1b binding inh | BAZ2B block | Six1-Eya2 inh | TDP1 inh
COc1ccc2c(=O)c3ccccc3oc2c1 | 7.8 | -4.1% | 51.1% | 8.4% | 0.0 | .
COc1ccc(Br)cc1C1NC(c2ccc3c(c2)OCO3)=CC(c2cc(Cl)ccc2O)N1 (stereo unspecified) | . | 89.1µM* | -8.7% | . | . | 3.5%
CCc1ccc(CNC(=O)c2ccc(CSc3nc4ccncc4n3Cc3ccc(OC)cc3)cc2)cc1 | . | -21.8% | 7.0% | -34.3% | . | 1.0%
COc1ccc(N2CCN(CC(O)COc3ccccc3C(C)(C)C)CC2)cc1 (stereo unspecified) | . | 22.4µM* | 20µM* | 31.6µM* | . | .
CCCOc1ccccc1-n1sc2c(c1=S)-c1cc(OC)cc3c1N(C(=O)C3=O)C2(C)C | 1.4 | 2.51µM* | -80.7% | 2µM* | -21.8 | 12.4%
CCOc1ccc(CNS(=O)(=O)c2ccc(-c3cc(C(F)(F)F)on3)s2)cc1 | . | -10.4% | 29.8% | 1.4% | . | 2.6%
CCOC(=O)n1c(=O)oc2ccc(Cl)cc21 | -26.5 | 28.2µM* | 27.1% | 4.8% | -24.8 | -1.1%
Cc1ccc(NC(=O)c2ccc3nc[nH]c3c2)nc1 | -21.0 | ? | 11.5% | -37.2% | -9.3 | 35.5µM*
O=C1CCc2cc(S(=O)(=O)Nc3cccnc3)ccc2N1 | . | -13.6% | . | . | . | 2.1%
CC(C)N1CCN(S(=O)(=O)c2ccc3ccccc3c2)CC1 | . | 15.8µM* | ? | ? | -3.3 | .
Cc1ccc(NC(=O)CSc2n[nH]c(-c3ccccn3)n2)cc1 | -90.5* | 3.98µM* | 58.1% | 3.98µM* | -77.4* | -0.1%
Cc1ccc(Nc2ccc(C(N)=O)cc2[N+](=O)[O-])cc1C | . | ? | -0.4% | -7.3% | -8.9 | 2.7%
COc1ccc(CC(=O)NNC(=O)c2ccccn2)cc1 | -74.1* | -6.8% | 47.3% | ? | ? | .
COc1ccc(CNC(=O)C2CCN(S(=O)(=O)Cc3ccccc3)CC2)cc1 | . | -12.3% | 47.3% | ? | . | 2.9%
CCOc1cc(CN2CCN(C(=O)c3ccco3)CC2)ccc1OC | 7.8 | 5.62µM* | ? | 50.1µM* | 4.6 | 0.0%
O=[N+]([O-])c1ccc2c(c1)C(=Nc1ccccc1)c1ccccc1-2 | ? | 31.6µM* | ? | . | ? | .
O=S(=O)(c1ccccc1)c1nc(-c2ccccc2)oc1N1CCCCC1 | 2.4 | ? | -14.2% | ? | 3.2 | 5.0%
Cc1ccc(S(=O)(=O)Nc2csc(C)c2C(=O)O)cc1 | -2.7 | -14.6% | 18.6% | 44.7µM* | -22.1 | .
COc1cccc(NC(=S)N(CCCN2CCCC2)Cc2ccco2)c1 | -4.1 | -7.6% | 31.1% | -2.9% | -5.8 | -2.6%
CCN(CC)CCNC(=O)c1ccc(Cn2c(SCc3ccccc3)nc3cccnc32)cc1 | . | -9.2% | 16.7% | -7.9% | . | 3.7%
